Outcome and AC50 data for four molecules are collected here from PubChem BioAssay (EPA / NIEHS).

For experiment [1], the target named is Bile acid receptor (Homo sapiens) (UniProt Q96RI1). As to the kind of experiment: ATG_IR1_CIS: Attagene CIS-FACTORIAL HepG2 Assay for human Nuclear Receptor Subfamily 1 Group H Member 4 (NR1H4), IR1 submotif (AID 2282946). Conditions: IR1 reporter transcription, actives raise or lower the signal. Put shortly: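 Fluorescence of capillary-separated, HpaI-digested RT-PCR reporter products gave IR1-element mRNA induction in HepG2 cells 24 h after dosing. Endogenous transcription factors drove the cis-regulated reporters; activity was fitted bidirectionally against DMSO.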
Sequence of Bile acid receptor (Homo sapiens) (Q96RI1 whole entry, looked up): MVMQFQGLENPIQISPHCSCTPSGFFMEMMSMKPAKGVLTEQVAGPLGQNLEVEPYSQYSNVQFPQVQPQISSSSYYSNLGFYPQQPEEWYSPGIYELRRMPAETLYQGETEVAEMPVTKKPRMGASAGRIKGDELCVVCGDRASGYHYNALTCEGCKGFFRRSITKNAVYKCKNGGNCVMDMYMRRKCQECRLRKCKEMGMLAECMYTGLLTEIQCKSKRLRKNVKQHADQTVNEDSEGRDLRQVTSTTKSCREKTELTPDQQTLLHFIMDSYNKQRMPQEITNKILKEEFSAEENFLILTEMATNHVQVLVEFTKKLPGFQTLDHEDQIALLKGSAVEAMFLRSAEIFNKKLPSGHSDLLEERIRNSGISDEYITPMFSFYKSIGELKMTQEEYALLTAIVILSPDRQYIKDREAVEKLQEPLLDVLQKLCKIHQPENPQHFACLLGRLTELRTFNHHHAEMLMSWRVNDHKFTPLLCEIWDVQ

The nature of experiment [2]: ATG_GRE_CIS: Attagene CIS-FACTORIAL HepG2 Assay for human Glucocorticoid Response Elements (GRE) (AID 2282947). Conditions: HepG2 GRE cis-reporter, Attagene multiplex mRNA; actives raise or lower the signal. Put shortly:
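Read-out: fluorescent reporter-transcript fragments separated by capillary electrophoresis after RT-PCR. Transiently transfected HepG2 cells carrying cis-element-driven reporter units were dosed for 24 h; gain or loss of signal fitted against DMSO control.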

A short description of experiment [3]: ATG_ISRE_CIS: Attagene CIS-FACTORIAL HepG2 Assay for human Interferon Regulatory Factor 1 (IRF1) binding to an Interferon-Stimulated Response Element (ISRE) (AID 2282948). Conditions: HepG2 ISRE cis-reporter (Attagene), mRNA transcription readout; actives raise or lower the signal. The method in brief:
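Endogenous transcription factor activity read as reporter transcript abundance via RT-PCR and capillary electrophoresis. HepG2 cells transiently transfected, 24 h chemical exposure. Gain or loss fitted against DMSO baseline.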

The nature of experiment [4]: ATG_M_32_CIS: Attagene CIS-FACTORIAL HepG2 Assay for M32 Transcription Factor (Internal Marker) (AID 2282949).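 Further: background control marker of the multiplexed CIS panel rather than a real target.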 Conditions: HepG2 Attagene cis-factorial M32 reporter, mRNA; actives raise or lower the signal. The method in brief: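 Using DMSO as baseline, bidirectional curve fits were applied to reporter mRNA signals. These came from transiently transfected HepG2 cells exposed for 24 h, with RNA analysed by RT-PCR, FAM primer extension, HpaI digestion and CE.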

Experiment [5] in a line: ATG_M_06_CIS: Attagene CIS-FACTORIAL HepG2 Assay for M06 Transcription Factor (Internal Marker) (AID 2282950). Conditions: HepG2 Attagene CIS-FACTORIAL M06 internal marker reporter; actives raise or lower the signal. Put shortly: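 One of many multiplexed endpoints: HepG2 reporter mRNA after 24 h dosing, detected by RT-PCR and capillary electrophoresis fluorescence; gain or loss of signal analysed against DMSO.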

The target in experiment [6] is Hypoxia-inducible factor 1-alpha (Homo sapiens) (UniProt Q16665). As to the kind of experiment: ATG_HIF1a_CIS: Attagene CIS-FACTORIAL HepG2 Assay for human Hypoxia Inducible Factor 1 (HIF1A) (AID 2282951). Conditions: HepG2 Attagene cis-factorial HIF1a reporter transcription; actives raise or lower the signal. Put shortly:
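In this multiplexed cell assay, HepG2 cells bearing transfected cis reporters are dosed for 24 h and reporter mRNA is read by RT-PCR plus capillary electrophoresis; signal increases and decreases are both scored against DMSO.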

In experiment [7] the target is Hepatocyte nuclear factor 6 (Homo sapiens) (UniProt Q9UBC0). The experiment can be described thus: ATG_HNF6_CIS: Attagene CIS-FACTORIAL HepG2 Assay for human Hepatocyte Nuclear Factor 6 (HNF6) (AID 2282952). Conditions: HepG2 Attagene cis-factorial HNF6 reporter transcription; actives raise or lower the signal. Put shortly:
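Activity values derive from bidirectional fitting against DMSO of reporter mRNA levels, measured by capillary electrophoresis of labelled RT-PCR products from HepG2 cells exposed 24 h.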

In experiment [8] the target is Heat shock factor protein 1 (Homo sapiens) (UniProt Q00613). The experiment can be described thus: ATG_HSE_CIS: Attagene CIS-FACTORIAL HepG2 Assay for human Heat Shock Transcription Factor 1 (HSE) (AID 2282953). Conditions: HepG2 HSE cis-reporter, Attagene RNA transcription; actives raise or lower the signal. The method in brief: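 Using HepG2 with transfected cis-driven reporter constructs, compound effects on endogenous factor activity are scored as reporter mRNA change at 24 h. Detection: RT-PCR, HpaI digestion, capillary electrophoresis; bidirectional fitting to DMSO.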
Sequence of Heat shock factor protein 1 (Homo sapiens) (Q00613 whole entry, looked up): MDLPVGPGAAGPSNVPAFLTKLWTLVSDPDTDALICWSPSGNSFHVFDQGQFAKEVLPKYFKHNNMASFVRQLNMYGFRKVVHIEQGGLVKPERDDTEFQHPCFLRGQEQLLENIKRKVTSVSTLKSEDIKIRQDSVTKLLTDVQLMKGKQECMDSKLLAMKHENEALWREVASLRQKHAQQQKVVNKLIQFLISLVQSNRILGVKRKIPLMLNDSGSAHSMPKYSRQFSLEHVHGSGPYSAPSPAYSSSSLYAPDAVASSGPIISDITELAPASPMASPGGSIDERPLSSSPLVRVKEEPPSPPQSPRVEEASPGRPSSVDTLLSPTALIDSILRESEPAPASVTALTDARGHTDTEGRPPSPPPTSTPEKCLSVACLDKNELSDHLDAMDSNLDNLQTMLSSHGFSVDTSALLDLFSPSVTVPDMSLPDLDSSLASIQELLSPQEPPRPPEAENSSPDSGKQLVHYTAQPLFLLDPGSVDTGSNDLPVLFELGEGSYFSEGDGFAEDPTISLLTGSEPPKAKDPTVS

Experiment [9] is described as follows: ATG_MRE_CIS: Attagene CIS-FACTORIAL HepG2 Assay for human Metal Responsive Element (MRE) (AID 2282954). Conditions: HepG2 MRE cis-reporter transcription, Attagene multiplex; actives raise or lower the signal. The method in brief: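 RT-PCR/capillary electrophoresis readout of reporter mRNA, 24 h post-dosing, in HepG2 cells transfected with multiplexed cis-regulated reporter constructs. Gain or loss of signal fitted bidirectionally against DMSO baseline.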

A short description of experiment [10]: ATG_PBREM_CIS: Attagene CIS-FACTORIAL HepG2 Assay for human Phenobarbital-responsive Enhancer Module (PBREM) (AID 2282955). Conditions: HepG2 PBREM cis-reporter, Attagene multiplexed transcription; actives raise or lower the signal. The method in brief:
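After a 24 h incubation with test chemical, transfected HepG2 cells yield total RNA; reporter-specific RT-PCR products are fluorescently labelled, HpaI-digested and resolved by capillary electrophoresis against ROX size standards.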

Experiment [11] addresses Paired box protein Pax-6 (Homo sapiens) (UniProt P26367). As to the kind of experiment: ATG_Pax6_CIS: Attagene CIS-FACTORIAL HepG2 Assay for human Paired Box 6 (PAX6) (AID 2282956). The following applies: HepG2 CIS-FACTORIAL PAX6 reporter transcription, RNA readout; actives raise or lower the signal. Put shortly: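 Read-out is reporter transcript level, measured by RT-PCR with fluorescent primer extension and capillary electrophoresis after 24 h dosing of transfected HepG2 cells. Activity in either direction fitted relative to DMSO control.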

Experiment [12] can be described thus: ATG_PXRE_CIS: Attagene CIS-FACTORIAL HepG2 Assay for human Pregnane X Receptor Element (PXRE) (AID 2282957). The following applies: HepG2 Attagene CIS-FACTORIAL PXRE reporter, mRNA; actives raise or lower the signal. Put shortly: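 Fluorescent capillary electrophoresis of amplified reporter cDNA gave the signal, collected 24 h after dosing HepG2 cells that held transfected cis-element reporter constructs.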

A short description of experiment [13]: ATG_PPRE_CIS: Attagene CIS-FACTORIAL HepG2 Assay for human Peroxisome Proliferator-activated Response Element (PPRE) (AID 2282958). The following applies: HepG2 PPRE cis-element reporter, Attagene transcription factor profiling; actives raise or lower the signal. The method in brief: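 Multiplexed reporter transcription units under cis-regulatory promoters were transfected into HepG2 cells to capture endogenous factor activity. A 24 h incubation preceded RNA isolation and fluorescent RT-PCR fragment analysis.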

Experiment [14] in a line: ATG_RORE_CIS: Attagene CIS-FACTORIAL HepG2 Assay for human RAR-related Orphan Receptor Element (RORE) (AID 2282959). Conditions: HepG2 Attagene cis-factorial RORE reporter, mRNA; actives raise or lower the signal. The method in brief: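 Fluorescence intensity of reporter-specific cDNA fragments, separated by capillary electrophoresis, gives the signal. Source: HepG2 liver cells transiently transfected with cis-element reporters and exposed 24 h; DMSO-normalized bidirectional fit.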

A short description of experiment [15]: ATG_Sox_CIS: Attagene CIS-FACTORIAL HepG2 Assay for human SRY-box transcription factor (SOX) (AID 2282960). The following applies: HepG2 Attagene cis-factorial SOX reporter, mRNA; actives raise or lower the signal. The method in brief:
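After 24 h of chemical treatment, transfected HepG2 reporter cells are lysed for total RNA. Transcript levels come from RT-PCR with labelled primer extension and capillary electrophoresis, analysed bidirectionally versus DMSO.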

Experiment [16] concerns the target Transcription factor Sp1 (Homo sapiens) (UniProt P08047). The experiment can be described thus: ATG_Sp1_CIS: Attagene CIS-FACTORIAL HepG2 Assay for human Specificity Protein 1 (Sp1) (AID 2282961). Conditions: HepG2 Sp1 cis-reporter transcription, actives raise or lower the signal. Put shortly:
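Sp1-driven reporter mRNA, read as capillary electrophoresis fluorescence after RT-PCR, in transiently transfected HepG2 cells dosed for 24 h; signal change in either direction relative to DMSO.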

Experiment [17] is described as follows: ATG_SREBP_CIS: Attagene CIS-FACTORIAL HepG2 Assay for human Sterol Regulatory Element Binding (SREBP) (AID 2282962). The following applies: HepG2 Attagene cis-factorial SREBP reporter, mRNA; actives raise or lower the signal. The method in brief: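 Endogenous SREBP activity read as cis-element-driven reporter transcript in transiently transfected HepG2, 24 h post-dosing; quantified via RT-PCR plus capillary electrophoresis of fluorescent fragments. Gain or loss of signal fitted relative to DMSO baseline.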

For experiment [18], the target named is Signal transducer and activator of transcription 3 (Homo sapiens) (UniProt P40763). As to the kind of experiment: ATG_STAT3_CIS: Attagene CIS-FACTORIAL HepG2 Assay for human Signal Transducer and Activator of Transcription 3 (STAT3) (AID 2282963). Conditions: HepG2, Attagene cis-factorial STAT3 reporter transcription; actives raise or lower the signal. Put shortly: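 Readout: fluorescent reporter mRNA fragments resolved by capillary electrophoresis. Setup: HepG2 transfected with MRTUs reporting endogenous transcription-factor activity, dosed 24 h. Gain or loss of signal fitted bidirectionally against DMSO control.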
Sequence of Signal transducer and activator of transcription 3 (Homo sapiens) (P40763 whole entry, looked up, the tested form may be a part): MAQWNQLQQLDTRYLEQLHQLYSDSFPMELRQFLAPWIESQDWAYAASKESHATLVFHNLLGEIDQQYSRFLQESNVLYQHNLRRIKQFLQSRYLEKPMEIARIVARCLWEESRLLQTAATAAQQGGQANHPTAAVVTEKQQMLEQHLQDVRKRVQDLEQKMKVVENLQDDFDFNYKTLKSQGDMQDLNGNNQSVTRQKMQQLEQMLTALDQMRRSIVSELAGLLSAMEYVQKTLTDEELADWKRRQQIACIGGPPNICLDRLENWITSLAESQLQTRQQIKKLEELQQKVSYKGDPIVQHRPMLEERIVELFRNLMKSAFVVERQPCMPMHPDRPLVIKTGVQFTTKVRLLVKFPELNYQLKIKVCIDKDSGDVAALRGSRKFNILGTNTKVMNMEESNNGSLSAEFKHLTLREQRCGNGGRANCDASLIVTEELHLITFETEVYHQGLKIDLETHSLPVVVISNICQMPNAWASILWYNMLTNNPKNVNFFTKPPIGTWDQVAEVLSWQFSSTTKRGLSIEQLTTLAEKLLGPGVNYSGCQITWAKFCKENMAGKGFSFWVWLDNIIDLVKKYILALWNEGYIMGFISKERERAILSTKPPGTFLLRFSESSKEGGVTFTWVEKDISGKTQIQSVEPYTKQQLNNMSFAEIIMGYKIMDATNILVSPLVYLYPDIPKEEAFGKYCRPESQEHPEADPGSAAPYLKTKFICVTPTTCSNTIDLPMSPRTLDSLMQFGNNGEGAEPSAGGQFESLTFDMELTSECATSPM

The nature of experiment [19]: ATG_TCF_b_cat_CIS: Attagene CIS-FACTORIAL HepG2 Assay for human T-Cell-Factor with beta-catenin (TCF/b-cat) (AID 2282965). Conditions: HepG2 TCF/beta-catenin cis-reporter transcription, actives raise or lower the signal. Put shortly: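 Cells of the HepG2 line carry transiently transfected reporter units whose promoters respond to endogenous factors. Twenty-four hours post-dosing, reporter mRNA induction is measured by fluorescent RT-PCR and capillary electrophoresis, with DMSO as baseline.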

Experiment [20] can be described thus: ATG_TA_CIS: Attagene CIS-FACTORIAL HepG2 Assay for human TA Basal Promoter (AID 2282964). The following applies: HepG2 Attagene CIS-factorial TA basal promoter reporter; actives raise or lower the signal. Put shortly: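 Transient MRTU transfection of HepG2 preceded 24 h compound exposure. Reporter mRNA levels were then read by RT-PCR with capillary electrophoresis, and this background-control endpoint was fitted bidirectionally to DMSO.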

Activity calls are given as the source filed them. How the source made its calls: active means hit-call score of the fitted dose curve at least 0.9, where 1 is the maximum; inactive means score below 0.9.

Sequence of Paired box protein Pax-6 (Homo sapiens) (P26367 whole entry, looked up): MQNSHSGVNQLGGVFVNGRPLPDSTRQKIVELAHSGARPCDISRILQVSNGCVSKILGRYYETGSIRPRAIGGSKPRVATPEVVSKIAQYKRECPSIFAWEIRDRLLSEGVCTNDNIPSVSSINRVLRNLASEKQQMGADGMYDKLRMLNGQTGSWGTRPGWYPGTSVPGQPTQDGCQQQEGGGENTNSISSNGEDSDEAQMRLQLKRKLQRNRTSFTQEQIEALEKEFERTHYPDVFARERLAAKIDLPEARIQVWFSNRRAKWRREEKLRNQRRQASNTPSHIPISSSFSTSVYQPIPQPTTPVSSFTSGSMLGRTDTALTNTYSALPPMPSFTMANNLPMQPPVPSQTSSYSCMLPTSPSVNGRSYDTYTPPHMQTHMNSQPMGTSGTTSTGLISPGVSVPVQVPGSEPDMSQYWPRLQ
Sequence of Hypoxia-inducible factor 1-alpha (Homo sapiens) (Q16665 whole entry, looked up): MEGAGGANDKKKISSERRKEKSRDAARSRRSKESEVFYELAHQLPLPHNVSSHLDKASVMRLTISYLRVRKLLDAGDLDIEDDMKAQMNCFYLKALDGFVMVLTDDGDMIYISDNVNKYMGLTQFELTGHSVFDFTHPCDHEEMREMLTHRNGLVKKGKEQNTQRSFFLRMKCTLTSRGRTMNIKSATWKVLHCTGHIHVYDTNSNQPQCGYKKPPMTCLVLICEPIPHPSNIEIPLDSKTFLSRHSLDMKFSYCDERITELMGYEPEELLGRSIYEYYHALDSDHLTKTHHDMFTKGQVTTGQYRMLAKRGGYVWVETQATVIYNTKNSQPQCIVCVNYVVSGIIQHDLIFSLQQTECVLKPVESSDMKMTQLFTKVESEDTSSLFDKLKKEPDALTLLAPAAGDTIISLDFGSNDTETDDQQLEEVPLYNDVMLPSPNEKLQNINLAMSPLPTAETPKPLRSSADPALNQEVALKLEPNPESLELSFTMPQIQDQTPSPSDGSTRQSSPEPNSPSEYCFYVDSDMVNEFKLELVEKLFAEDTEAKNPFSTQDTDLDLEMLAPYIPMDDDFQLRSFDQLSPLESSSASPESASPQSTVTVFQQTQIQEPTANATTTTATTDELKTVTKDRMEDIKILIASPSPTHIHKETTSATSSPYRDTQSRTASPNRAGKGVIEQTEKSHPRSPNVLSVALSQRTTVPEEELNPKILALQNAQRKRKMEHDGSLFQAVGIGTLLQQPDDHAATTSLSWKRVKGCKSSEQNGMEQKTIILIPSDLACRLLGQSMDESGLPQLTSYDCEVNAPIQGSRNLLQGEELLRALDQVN
Sequence of Transcription factor Sp1 (Homo sapiens) (P08047 whole entry, looked up): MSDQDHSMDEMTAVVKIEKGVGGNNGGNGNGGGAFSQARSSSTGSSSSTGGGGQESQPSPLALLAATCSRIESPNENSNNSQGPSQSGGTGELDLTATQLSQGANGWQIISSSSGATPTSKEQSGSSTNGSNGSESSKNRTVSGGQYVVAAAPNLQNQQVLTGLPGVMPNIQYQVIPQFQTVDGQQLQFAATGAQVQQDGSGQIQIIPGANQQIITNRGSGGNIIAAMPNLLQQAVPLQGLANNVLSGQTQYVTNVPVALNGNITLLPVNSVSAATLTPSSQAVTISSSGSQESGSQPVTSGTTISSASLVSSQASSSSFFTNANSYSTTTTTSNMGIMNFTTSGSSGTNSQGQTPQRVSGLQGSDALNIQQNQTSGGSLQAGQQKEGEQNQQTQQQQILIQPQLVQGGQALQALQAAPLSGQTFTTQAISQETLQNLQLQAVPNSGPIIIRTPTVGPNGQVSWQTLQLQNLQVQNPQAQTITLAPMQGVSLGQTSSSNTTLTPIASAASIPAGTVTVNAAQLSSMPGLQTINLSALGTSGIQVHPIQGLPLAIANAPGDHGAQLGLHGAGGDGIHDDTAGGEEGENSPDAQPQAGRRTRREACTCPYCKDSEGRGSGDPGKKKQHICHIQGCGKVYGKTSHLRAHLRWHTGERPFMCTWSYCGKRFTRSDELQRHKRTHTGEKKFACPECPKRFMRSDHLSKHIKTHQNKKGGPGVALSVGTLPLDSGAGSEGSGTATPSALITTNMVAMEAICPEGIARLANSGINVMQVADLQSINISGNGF
Sequence of Hepatocyte nuclear factor 6 (Homo sapiens) (Q9UBC0 whole entry, looked up): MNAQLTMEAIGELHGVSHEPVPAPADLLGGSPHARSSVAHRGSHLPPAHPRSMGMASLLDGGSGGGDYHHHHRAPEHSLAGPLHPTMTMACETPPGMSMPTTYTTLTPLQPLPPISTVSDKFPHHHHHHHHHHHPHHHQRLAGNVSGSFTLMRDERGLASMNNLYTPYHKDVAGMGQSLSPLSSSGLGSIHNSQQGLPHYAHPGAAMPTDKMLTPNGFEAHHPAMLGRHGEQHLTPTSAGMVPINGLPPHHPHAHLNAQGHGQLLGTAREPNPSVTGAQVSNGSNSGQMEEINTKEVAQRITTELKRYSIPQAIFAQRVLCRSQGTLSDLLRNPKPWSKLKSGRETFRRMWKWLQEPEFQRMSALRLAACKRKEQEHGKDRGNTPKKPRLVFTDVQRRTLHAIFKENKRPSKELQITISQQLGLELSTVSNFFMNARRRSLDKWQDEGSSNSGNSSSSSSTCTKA

Turning to `Cc1cc(=O)oc2cc(N(C)C)ccc12`, the molecule was called inactive in experiment [1], in [2], in experiment [3], in experiment [4], in experiment [5] and in experiment [6]. In addition, the result in experiment [7], in experiment [8], in [9], in experiment [11], in experiment [12] and in experiment [13] was inactive. Besides, the call in experiment [14], in [15], in experiment [16], in experiment [18] and in experiment [19] was inactive. For the same molecule, the AC50 in experiment [10] and in [17] was 100 µM (active) each time.

`O=C(O)CNc1ccccc1`: the molecule was called inactive in [1], in [2], in experiment [3], in [5], in experiment [6] and in [7]. For the same molecule, the molecule was classed as inactive in [8], in [9], in [10], in experiment [11], in [13] and in experiment [14]. Moreover, the molecule was called inactive in experiment [16], in [18], in experiment [20] and in [19]. Besides, the half-maximal activity concentration (AC50) is 165 µM (active) in experiment [4] and 19.2 µM (active) in experiment [12].

With `CC(C)C[C@H](NC(=O)OCC1c2ccccc2-c2ccccc21)C(=O)O`, the result in experiment [1], in [2], in experiment [3], in [4], in experiment [5] and in [6] was inactive. Besides, the outcome in [7], in [8], in experiment [9], in experiment [10], in experiment [11] and in experiment [14] was inactive. The molecule was called inactive in experiment [15], in experiment [16], in [18], in experiment [20] and in experiment [19]. Moreover, the figures for the AC50 in experiment [12], in experiment [13] and in experiment [17] were 28.2 µM (active), 14.7 µM (active) and 69.1 µM (active), respectively.

For the molecule `C1CCOC1`, the molecule was classed as inactive in [1], in experiment [2], in experiment [3], in [4], in experiment [5] and in experiment [6]. Also, the result in [7], in [8], in experiment [9], in [10], in experiment [11] and in experiment [13] was inactive. Besides, the outcome in experiment [16], in experiment [18] and in [20] was inactive. Also, in experiment [12], the concentration at half-maximal activity (AC50) was 37.3 µM (active).

Broadly, the AC50 is the midpoint of the concentration-response curve, whichever way the signal moves.
